About 13,000 (27%) of roughly 48,000 compounds showed an effect of 50% or more. The list shows a part of the results.
The compounds below were run on Wolbachia pipientis (assay: Anti-Wolbachia Cell-Based Screen). Conditions: 5 µM.
Format: functional
Parameters: scale not given: in the data most compounds retested in dose-response had high values

Row | SMILES | Percent Effect [%]
1 | O=C(Nc1ccccc1)N1CCn2nnc(COc3cccnc3)c2C1.O=C(O)C(F)(F)F | -20.87
2 | Cn1ncc(NC(=O)c2noc3c2CCCC3)c1C(=O)N1CCCCC1 | 98.83
3 | COCCn1nc(C(=O)N(C)Cc2ccc3ccccc3c2)ccc1=O | 98.47
4 | COc1cc(NC(=O)CCn2nc(-c3cccs3)oc2=O)cc(OC)c1 | 106.6
5 | CS(=O)(=O)Cc1nc(CN2CCc3ccccc3CC2)cs1 | 14.86
6 | N#Cc1cccc(N2CCCC3(C2)CN(c2ncc(F)cn2)CCO3)n1.O=C(O)C(F)(F)F (configuration not stated) | -18.06
7 | CN(Cc1cccc(Cl)c1)C(=O)Cn1nc(-c2ccc(F)cc2)oc1=O | -8.099
8 | Cc1nc(C)c(C)c(N2CCC3(CCOC3)C2)n1 (configuration not stated) | 0.7248
9 | COc1nn(C)c2c1CCCN(C(=O)c1ccccc1)C2 | -3.094
10 | CC(=O)Nc1cc(Br)cnc1OCC(F)(F)F | -6.07
11 | CC(C)N(C(=O)N1CCn2cncc2C1)C(C)C | 10.83
12 | Cc1ncsc1CCN(C)C(=O)CN1CC2(CCNCC2)OC1=O | -5.863
13 | Cc1ccc(-c2nnc(C(C)N3CCn4c(C)nnc4C3)o2)cc1 (configuration not stated) | 7.305
14 | Cc1cc(C)n(CC2CCCN2CC(=O)Nc2nncs2)n1 (configuration not stated) | -0.6534
15 | CC(C)c1nnc2n1CCN(C(=O)c1ccccc1OCC1CC1)C2 | -3.948
16 | COC(=O)CC(NC(=O)c1cccc(CS(C)(=O)=O)c1)c1cccs1 (configuration not stated) | 18.46
17 | O=C(NCCNc1cncc(Br)c1)c1ccc(O)cc1 | -0.2825
18 | O=C(O)C(F)(F)F.c1ccc(CN2CCOC3(COCCN(c4ncccn4)C3)C2)nc1 (configuration not stated) | -5.957
19 | N#CC1(C(=O)N2CCN(Cc3ccon3)CC2)CCC1 | -11.71
20 | CC1=C(C(=O)N(C)Cc2noc3c2CCCC3)C(C)NC(=O)N1 (configuration not stated) | 99.57
21 | N#CC1(C(=O)N2Cc3cc(-c4cc[nH]n4)ccc3C2c2cnco2)CC1 (configuration not stated) | -31.27
22 | COc1ccccc1[C@@H]1CN(Cc2cnc(N(C)C)nc2)C[C@H]1C(=O)O | -3.277

Row | SMILES | Percent Effect [%]
23 | Cc1ccc(C(=O)N2CC[C@@H]3CN(C4CCOCC4)CCO[C@@H]3C2)o1.O=C(O)C(F)(F)F | 105.9
24 | CN(C)C1CC2(CCN(C(=O)C3(C#N)CC3)CC2)c2ccccc21.O=C(O)C(F)(F)F (configuration not stated) | 5.959
25 | CC(C)c1ncc(CN2C[C@@H](CN3CCCN(C)CC3)[C@@H](CO)C2)cn1 | -6.838
26 | Cn1cnc2c1CCN(Cc1noc(-c3ccccc3)n1)C2 | 2.267
27 | CC(=O)N1CCN(Cc2ccc(F)cc2)CC2(CC(=O)N(C)C2)C1.O=C(O)C(F)(F)F (configuration not stated) | 98.03
28 | COCCC(=O)N1C[C@H]2CC[C@@H]1CN(C1Cc3ccccc3C1)C2 | 12.41
29 | O=C1OCCN1c1cccc(CNCc2cc(F)ccc2F)c1 | 6.854
30 | O=C(NCC1CC1)C1CCCN(c2cccc(C(F)(F)F)n2)C1 (configuration not stated) | -14.15
31 | Cc1nc(N2CCCC2)nc(C)c1NS(C)(=O)=O | 5.529
32 | CC(C)c1ncc2c(n1)CN(Cc1cccc(OCC(N)=O)c1)CC2 | -10.24
33 | COCC(=O)N1CCC2(CC1)CNc1ccc(F)cc12.O=C(O)C(F)(F)F | 7.249
34 | CCOC(=O)C1CN(S(=O)(=O)C2CC2)Cc2ncn(CC)c21 (configuration not stated) | -2.058
35 | CCCSc1ncc(Cl)c(C(=O)NC(CCSC)C(=O)O)n1 (configuration not stated) | 125.3
36 | CS(=O)(=O)NCc1cc(-c2cc(F)cc(F)c2)nc(N2CCOCC2)n1 | 112.2
37 | CSc1ccc(-n2ccnc2-c2cc3n(n2)CCNC3)cc1 | -5.547
38 | Cc1nn(C)c(N(C)C)c1CNCCC(=O)NC1CCCCC1 | 122.8
39 | N#Cc1ccc(C(=O)N2CCC3(CC2)C(=O)Nc2ccccc23)cn1 | -3.857
40 | COc1cccc2c1OCC(NCc1cnn(-c3ccccc3)c1)C2 (configuration not stated) | -6.454
41 | O=C(C1CCC2(CCN(c3ncccn3)CC2)CO1)N1CCCC1 (configuration not stated) | 10.33
42 | COc1ccc(-n2nnc(C(N)=O)n2)cc1 | 106.9
43 | Cc1cncc(C(=O)N2CCOc3nc(C)ccc32)c1 | 1.683
44 | O=C1NC2(Cc3ccccc31)CN(CC1CCNCC1)C2 | 115.6

Row | SMILES | Percent Effect [%]
45 | O=C(NCC(Cc1cccc(F)c1)N1CCCC1=O)c1cnccn1 (configuration not stated) | -11.28
46 | CN(Cc1ccncc1)c1cncc(Br)c1 | 97.92
47 | Cc1cc(C)nc(CN(C)C(=O)c2cccc(CCC(C)(C)O)c2)c1 | 33.03
48 | Cc1nn(C)c(C)c1OCC(=O)NCC(O)Cc1ccccc1 (configuration not stated) | -7.018
49 | CNC(=O)[C@@H]1COC[C@H]2CN(C(=O)c3ccc(C)c(C)c3)C[C@H]21 | -0.6496
50 | CCNC(=O)NC(=O)CNC1(c2noc(C)n2)CCCC1 | 91.61
51 | CCSCC(C)NCc1nn(C)c2ccc(C)cc12 (configuration not stated) | -30.17
52 | Cc1ccc(-c2nnc(CN3CCNC(=O)C3)o2)cc1 | -29.77
53 | CN1CCOC(C(=O)N(C)c2ccc3c(c2)CCO3)C1 (configuration not stated) | -1.104
54 | CC(C)C(NC(=O)NCCNc1cnccn1)c1cccs1 (configuration not stated) | 101.3
55 | Cn1cnc(S(=O)(=O)Nc2cc(C(N)=O)ccc2Cl)c1 | -10.15
56 | N#Cc1ccc(CC(=O)N2CCCC(n3cccn3)C2)cc1 (configuration not stated) | 3.73
57 | CCC(CC)C(O)CNC(=O)Nc1cccc(-c2nccn2C)c1 (configuration not stated) | 17.02
58 | O=C(NCC1CC1)C1CN(C(=O)c2cccc(Cl)c2)CC12CCOCC2 (configuration not stated) | -0.2514
59 | CC1CN(C)c2ccccc2CN1C(=O)c1cnsn1 (configuration not stated) | -24.53
60 | CCc1nc2n(n1)CCCC2Nc1nc(C(C)C)ns1 (configuration not stated) | -21.17
61 | O=C(O)c1nnn(Cc2cccc(C(F)(F)F)c2)c1-c1ccccn1 | 11.55
62 | O=C(NCCn1nc(-n2cncn2)ccc1=O)c1ccc(F)cc1F | 119.8
63 | O=C(c1nnn(-c2ccc(F)cc2)n1)N1CCC(O)CC1 | 1.522
64 | CC(NC(=O)Cn1cc(C(N)=O)c(-c2ccccc2)n1)C1CC1 (configuration not stated) | 6.248
65 | Cc1oc(-c2cccc(F)c2)nc1CN1CCOCS1(=O)=O | -0.8413
66 | Cn1cncc1-c1nnc([C@H]2CCN(CC(C)(C)C)C2)o1 | -4.073

Row | SMILES | Percent Effect [%]
67 | Cc1cc(CC(=O)NCC(O)COc2ccc(F)c(F)c2)no1 (configuration not stated) | -5.317
68 | CN1CCCN(C(=O)NCCOc2ccc3c(c2)OCO3)CC1 | 115.1
69 | O=C(c1ccsc1)N1C[C@@H]2C[C@@H](c3nnc(C4CC4)o3)O[C@@H]2C1 | 1.173
70 | Cc1cc(C)n(CC2CCCCN2C(=O)c2ccc3nncn3c2)n1 (configuration not stated) | 3.82
71 | Cc1nn(C)cc1-c1cncn1CCc1ccc2c(c1)OCCO2.Cl | 107.7
72 | CCc1ccccc1OCC(=O)Nc1ccnc(OCCN(C)C)c1 | 4.07
73 | O=C(CCCNC(=O)Nc1ccc(F)cc1)Nc1cn[nH]c1 | -3.689
74 | COc1ccccc1C(=O)NC(CC(=O)O)c1cccs1 (configuration not stated) | 13.12
75 | Cn1c(C(F)(F)F)nn(CCNC(=O)CSCc2ccccc2)c1=O | 0.8754
76 | c1ccc(COCC2CNCc3nccn3C2)nc1 (configuration not stated) | -7.438
77 | Cc1cc(O)cc(=O)n1CCCC(=O)Nc1n[nH]c2cc(Br)ccc12 | 109.7
78 | O=C(c1ccno1)N1CCN2C(=O)N(Cc3ccc(F)cc3)C[C@H]2C1 | -2.469
79 | Cn1cc(C(=O)N2CCN(c3ccc(F)cc3)CC2)ccc1=O | 27.16
80 | Cc1nc(CN(C)C(=O)CNC(=O)c2ccc(C#N)cc2)cs1 | 6.778
81 | O=S(=O)(NCC1CCOC1)N1CCc2ccccc2C1 (configuration not stated) | 0.4119
82 | O=C(Nc1ccc2c(c1)OCCO2)c1ccc(=O)[nH]n1 | 99.56
83 | COc1cccc(-n2c(C)cc(C(=O)O)c2C)c1 | 1.282
84 | NC(=O)c1cc(C2CCCN(CCc3ccc4c(c3)CCO4)C2)n[nH]1 (configuration not stated) | 94.15
85 | Cn1ncc2c(NCCn3cccc3)nc(C3CCCC3)nc21 | 12.23
86 | Cc1cc(I)c2c(c1)C(=O)C(CN1CCCC1)(CN1CCCC1)CO2 | 118.1
87 | Cc1nc(N2CCN(C(=O)c3ccccc3)CC2)cc(-n2ccnc2)n1 | -0.4006
88 | Cc1ccc(CN(C(=O)c2cccc(NC(N)=O)c2)C2CC2)o1 | -0.2723

Row | SMILES | Percent Effect [%]
89 | CN1CCC(c2nnc3n2CCN(S(=O)(=O)c2ccccc2)C3)CC1 | 90.65
90 | CC(O)CN1CCN(C(=O)CN(C)c2ccc(Cl)cn2)CC1 (configuration not stated) | -12.66
91 | COCC1CC2(CCN(C(=O)C3CCSCC3)CC2)CO1 (configuration not stated) | -14.44
92 | C[C@@H]1CN(C2CCCCC2)CC[C@@]1(O)C1CCOCC1 | 98.71
93 | Cc1ccoc1C(=O)NC1CCN(C(=O)Nc2ccccn2)CC1 | 143.8
94 | O=C(c1cnc(NCc2sccc2Br)c(Cl)c1)N1CCCCC1 | -7.953
95 | CC(C)[C@H]1COC(=O)N1Cc1noc(-c2ccccc2)n1 | -3.7
96 | CCc1cnccc1C(=O)NC1CCN(C(=O)OC)CC1 | 94.08
97 | C[C@H](CCO)NS(=O)(=O)c1ccc(Br)cn1 | 0.586
98 | COc1cc(C2CC(=O)NCc3nc4sccn4c32)cc(OC)c1O (configuration not stated) | -15.83
99 | O=C(NCCNc1cnccn1)NCC1CCS(=O)(=O)C1 (configuration not stated) | -2.4
100 | O=C(NCC1CCOC1)c1csc(-c2ccco2)n1 (configuration not stated) | 5.751
101 | CCCc1nnsc1C(=O)N1CCN(CC(O)C2CC2)CC1.Cl (configuration not stated) | -6.099
102 | COc1ccc(C(=O)N2CCOC(Cc3cccc(C(F)(F)F)c3)C2)o1 (configuration not stated) | -4.741
103 | Cc1ccc(C2(CN3CCN(c4ncccn4)CC3)CCNCC2)nc1 | -14.8
104 | NC(=O)c1c(NC(=O)CCC(=O)O)sc2c1CCc1ccccc1-2 | 188.5
105 | Cc1ccc(-c2nnc(C(C)NCCn3cc(C)cn3)o2)cc1 (configuration not stated) | 8.064
106 | CCN(CC)C(CNC(=O)c1c(C)noc1C(C)C)c1ccsc1 (configuration not stated) | 108.9
107 | Cn1nc(CNC(=O)C2CCC2)cc1C1CC1 | 172.6
